From PubChem
SENP6 block – blocks the human protease SENP6. Q9GZR1. Recombinant SENP6 catalytic domain, aminoluciferin luminescence. inhibition, % at 10 µM. 330,000 tested, 1.8% active. AID 2599;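 active = inhibition above about 50% at the single tested dose, limit read from the data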;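 note: plate controls were DMSO wells with enzyme for no effect and DMSO wells lacking enzyme for full effect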
Target sequence (Q9GZR1 628-1112 limits assumed): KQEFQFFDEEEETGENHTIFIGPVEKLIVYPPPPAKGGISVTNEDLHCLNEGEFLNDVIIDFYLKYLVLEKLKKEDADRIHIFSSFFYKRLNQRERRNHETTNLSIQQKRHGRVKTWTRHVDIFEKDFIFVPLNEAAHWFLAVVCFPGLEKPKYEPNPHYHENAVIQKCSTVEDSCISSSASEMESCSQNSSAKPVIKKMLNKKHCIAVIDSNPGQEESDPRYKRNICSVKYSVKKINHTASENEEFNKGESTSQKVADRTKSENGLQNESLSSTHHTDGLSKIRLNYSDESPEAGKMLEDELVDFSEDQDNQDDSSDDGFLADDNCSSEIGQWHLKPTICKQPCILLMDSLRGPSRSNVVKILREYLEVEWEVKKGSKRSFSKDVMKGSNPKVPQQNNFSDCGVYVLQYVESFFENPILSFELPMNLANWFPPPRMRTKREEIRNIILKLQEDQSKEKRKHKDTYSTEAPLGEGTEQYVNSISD
SENP7 inh – inhibitors of human SENP7 protease | 330,000 tested, 1.5% active | AID 434973 | recombinant SENP7, Z-RLRGG-aminoluciferin luminescence, 40 min | Q9BQF6 | inhibition, % at 5 µM;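 active = inhibition above about 50% at the single test dose, limit read from the data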;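 note: plate controls were DMSO with enzyme for no effect and no enzyme buffer wells for full effect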
C8 TRAIL sens – caspase-8 TRAIL sensitization. AID 624354. 360,000 tested, 1% active. NB7+C8 cells + TRAIL, ATPlite viability luminescence. inhibition (viability loss, TRAIL sensitization), % at 10 µM;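 active = compounds causing at least 50% loss of cell viability in the single-dose screen, relative to plate controls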
SENP8 block-1 – blocks the human protease SENP8; inhibition, % at 10 µM; AID 2540; Q96LD8; 330,000 tested, 1.2% active; purified SENP8, Z-RLRGG-aminoluciferin cleavage, luminescence; in the data active = inhibition above about 50%
PPC-1+TRAIL kill – kills PPC-1 cancer cells in the presence of TRAIL | PPC-1 cells + TRAIL, ATPLite viability luminescence | 220,000 tested, 0.41% active | cell killing (% activity), % at 4 µM or 5 µM;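 active = cell killing above 50% in the first pass at 4 µM, then a duplicate retest at 5 µM averaging 50% or more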;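 note: plate controls were cells with TRAIL plus DMSO for no effect and medium-only wells lacking cells for full effect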
SENP8 block-2 – SENP8 (human) protease inhibition | inhibition, % at 20 µM | 360,000 tested, 0.64% active | Q96LD8 | recombinant SENP8, Nedd8 substrate fluorescence; in the data active = inhibition mostly above about 40%, no sharp cut-off; inactive = mostly below about 27%
The depositor's hits bear a star; i = inactive; · = not tested or not shown. This is a sample that favours compounds with a hit; in the whole collection about 3% have one here.

SMILES	SENP6 block	SENP7 inh	C8 TRAIL sens	SENP8 block-1	PPC-1+TRAIL kill	SENP8 block-2
CCCCC(C(=O)O)C(C)CC(=O)Nc1nccs1 (centres undefined)	-16	-4	-21	-1	3	18
O=Cc1ccc(-c2cccc([N+](=O)[O-])c2)o1	-7	3	-22	2	6	0
O=C(Nc1ccc(NC(=O)C2CCCCC2)cn1)c1ccco1	15	19	70*	-11	58*	6
Cc1cc(C)c(NC(=O)C2CCN(S(C)(=O)=O)CC2)c(C)c1	·	·	2	·	·	4
Cc1cc(SCC(=O)N/N=C/c2ccc(O)c(O)c2O)c(C)cc1Br	1	3	-2	-3	15	35*
c1cncc(CN=C2Nc3ccccc3CS2)c1	21	4	-9	-5	7	9
COc1ccc(N=Nc2cc(OC)c(N)cc2OC)cc1	·	·	10	·	·	42*
C=CCC1C=C(C)CC(CC=C)N1 (centres undefined)	11	-4	-1	-3	13	9
O=C(CN1CCN(Cc2ccc(Cl)cc2)CC1)N/N=C/c1c[nH]c2ccccc12	12	3	-1	3	8	26
COc1ccc(CNC[C@@H](CCCCN(C)Cc2ccc(OC)cc2)N2C[C@H](c3ccccc3)N(CCc3ccc(Cl)c(Cl)c3)C(=O)C2=O)cc1	-11	1	89*	-18	7	30
Cc1ccccc1-c1nnc(-c2cccc3ccccc23)o1	·	·	51*	·	·	i
CC1=C(/C=C/C(C)=C/C=C/C(C)=C/C(=O)Nc2ccc(O)cc2)C(C)(C)CCC1	-2	-1	80*	6	·	18
COc1cc(OC)cc(C(=O)O/N=C(\N)c2cccc(C)c2)c1	-3	12	32	-8	·	7
CC(=O)c1cnc2c(-c3ccc(Cl)cc3)cnn2c1C	-17	1	-3	-6	10	-9
Cc1onc(-c2ccccc2Cl)c1C(=O)O/N=C(\N)c1cccc([N+](=O)[O-])c1	·	·	88*	·	·	14
Cc1ccc(N)cc1NC(=O)CN1CCOCC1	2	3	-20	-6	·	18
COc1cc(NC(=O)c2c(F)c(F)c(F)c(F)c2F)c(OC)cc1Cl	7	3	76*	1	6	-3
COc1ccccc1C(=O)C1CCCN(C(=O)c2cccc(Cn3cccn3)c2)C1 (centres undefined)	-5	4	-10	-8	·	6
Cc1cccc(C)c1NC(=O)CN1C(=O)NC(C)(C2CC2)C1=O (centres undefined)	9	3	1	-3	·	2
CCN1/C(=C/C=C/c2sc3ccccc3[n+]2CC)Sc2ccccc21	35	17	71*	31	·	12
O=C(Nc1nc(-c2ccccc2)cs1)c1ccc(N2CCOCC2)c([N+](=O)[O-])c1	5	3	83*	4	42	14
O=C1/C(=N\S(=O)(=O)c2cccs2)C([n+]2ccccc2)=C([O-])c2ccccc21	69*	41	43	39	22	105*
O=C1C=C(c2ccc(Oc3ccccc3)cc2)C[C@@H](c2ccc3c(c2)OCO3)C1	0	6	8	2	·	18
O=C(Cc1noc2ccccc12)Nc1ccc2ccccc2c1	-6	-9	9	-4	6	10
CC(=NOC(=O)c1ccc(I)cc1)c1nccs1	·	·	-6	·	·	6
SMILES	SENP6 block	SENP7 inh	C8 TRAIL sens	SENP8 block-1	PPC-1+TRAIL kill	SENP8 block-2
COc1cc(CN(C2CCCCC2)S(=O)(=O)c2ccc(S(=O)(=O)N(C)C3CCCCC3)cc2)cc(OC)c1OC	3	6	-8	-1	-4	10
Cc1ccsc1/C=N\NC(=O)c1n[nH]c2c1CCC2	92*	93*	44	85*	23	11
O=C(Nc1ccc(CN2CCCCC2)cc1)Nc1ccc(Br)cc1Cl	-24	-5	9	-7	14	22
COc1ccc(Cl)cc1-c1nc(-c2ccc(Br)o2)no1	-24	2	21	-1	15	-13
Cc1cc(OC(C)C(=O)Nc2ccncc2)ccc1Cl (centres undefined)	-9	-5	6	2	·	6
CCc1ccc(-c2cc3c(=O)n(CC(=O)NCCCN4CCN(C)CC4)ncn3n2)cc1	5	0	59*	-9	·	7
COc1cccc(/C=N/NC(=O)c2cc3c(OC)cccc3[nH]2)c1OC	-3	-1	-5	-8	8	-406
CS(=O)(=O)c1ccc2nc(NC(=O)c3ccccc3Cl)sc2c1	2	5	11	1	·	-3
Cc1nc(NCC2CCCO2)nc2c1C(=O)CC(C)C2 (centres undefined)	-20	9	52*	-4	-12	17
O=C(NCCc1nc(-c2ccc(F)cc2)no1)c1ccc(F)cc1	5	-3	-14	2	·	-6
N#CC(c1nc2ccccc2nc1N1CCCC1)S(=O)(=O)c1ccccc1 (centres undefined)	74*	39	5	72*	10	-316
O=C(N/N=C/c1ccccc1)c1ccco1	5	16	1	14	3	18
Cc1ccc(-n2[nH]c(C)c(/C=N/NC(=O)c3ccc(O)cc3O)c2=O)cc1	20	15	73*	-9	·	-149
[NH-]c1ncnc2c1N=C[N+]2=CC=CCO	·	·	-9	·	-3	4
NC(=S)n1[nH]c(-c2ccc([N+](=O)[O-])cc2)c(N=Nc2ccc(Cl)cc2)c1=O	·	·	59*	·	26	33
CCC(=O)N1c2ccc(C)cc2C2=NNC(=S)NC21O (centres undefined)	0	1	9	10	-4	38
CCOc1ccccc1NC(=O)COC(=O)C1COc2ccccc2O1 (centres undefined)	·	·	0	·	·	-2
Cc1ccc(O)c(N=NC2=C(O)CC(C)(C)CC2=O)c1	-19	-4	63*	-3	47	42*
Cc1ccc(S(=O)(=O)N2CCCCC2)cc1NC(=O)Cn1ncc(Cl)c(Cl)c1=O	-11	-9	96*	-9	·	20
O=C(Nc1cc(S(=O)(=O)N2CCOCC2)ccc1N1CCOCC1)c1ccc([N+](=O)[O-])s1	13	4	53*	-5	·	32
CCc1c(-c2cccc(OC)c2)ncn1Cc1cccc(-c2ccccc2)c1	·	·	23	·	·	8
COc1cc(Br)cc(/C=C/c2ccc3cccc(O)c3n2)c1O	8	-12	28	-20	·	-35
CCOC(=O)c1cc2c(C)n(-c3ccc(C)cc3)c(C)c2ccc1=O	-4	0	59*	7	-4	5
NC(=O)C1CCN(C2=C(NS(=O)(=O)c3ccc(Cl)cc3)C(=O)c3ccccc3C2=O)CC1	6	15	-8	6	18	44*
CC1C(O)=C(c2ccccc2)P(=O)(Cc2ccccc2)C1C (centres undefined)	·	·	6	·	·	12
CNc1nc(Nc2ccc(Br)cc2)nc(N)c1[N+](=O)[O-]	36	88*	-8	12	0	17
